# Compound activity: PubChem BioAssay, several laboratories
# C-LANA FP – inhibitors of KSHV LANA C-terminal domain DNA binding; 340,000 tested, 0.078% active; AID 504423; inhibition, % at 9 µM; MBP-C-LANA/FAM-LBS DNA binding, fluorescence polarization;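 active = highest replicate inhibition at or above 60% at 9 µM, even if other replicates fall short; inactive = all replicates below 60% inhibition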;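 note: 0% = neutral control wells and 100% = 4 µM acridine orange control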
# Keap1 Nrf2 FP – Keap1-Nrf2 (human) interaction inhibition. Keap1 Kelch-Nrf2 peptide fluorescence polarization, 1536-well. inhibition, % at 9.4 µM. 340,000 tested, 0.15% active; in the data active = inhibition above about 12%;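 note: human Keap1 Kelch domain with fluorescein labeled Nrf2 9mer peptide probe; 0% = neutral control wells and 100% = peptide positive control; higher means more block of Keap1 binding to Nrf2 peptide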
# RTF Ca sens inh – cardiac RTF calcium desensitization; P19429+P45379; IANBD-labeled cardiac RTF, Ca2+ fluorescence; inhibition, % at 7.15 µM; 340,000 tested, 0.12% active;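 active = inhibition above the mean inhibition of all tested compounds plus 3 SD, cut at about 17% in these data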;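 note: assay run at fixed EC70 calcium of 1.6 mM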
# E coli Lon inh – E. coli protease La inhibition; purified E. coli Lon protease, fluorescence polarization; 360,000 tested, 0.42% active; inhibition, % at 7.94 µM; P0A9M0; in the data active = inhibition above about 13%, passing the limit was not always enough;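 note: 0% = enzyme with probe and DMSO and 100% = no enzyme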
# Target sequence (P0A9M0 whole entry, looked up): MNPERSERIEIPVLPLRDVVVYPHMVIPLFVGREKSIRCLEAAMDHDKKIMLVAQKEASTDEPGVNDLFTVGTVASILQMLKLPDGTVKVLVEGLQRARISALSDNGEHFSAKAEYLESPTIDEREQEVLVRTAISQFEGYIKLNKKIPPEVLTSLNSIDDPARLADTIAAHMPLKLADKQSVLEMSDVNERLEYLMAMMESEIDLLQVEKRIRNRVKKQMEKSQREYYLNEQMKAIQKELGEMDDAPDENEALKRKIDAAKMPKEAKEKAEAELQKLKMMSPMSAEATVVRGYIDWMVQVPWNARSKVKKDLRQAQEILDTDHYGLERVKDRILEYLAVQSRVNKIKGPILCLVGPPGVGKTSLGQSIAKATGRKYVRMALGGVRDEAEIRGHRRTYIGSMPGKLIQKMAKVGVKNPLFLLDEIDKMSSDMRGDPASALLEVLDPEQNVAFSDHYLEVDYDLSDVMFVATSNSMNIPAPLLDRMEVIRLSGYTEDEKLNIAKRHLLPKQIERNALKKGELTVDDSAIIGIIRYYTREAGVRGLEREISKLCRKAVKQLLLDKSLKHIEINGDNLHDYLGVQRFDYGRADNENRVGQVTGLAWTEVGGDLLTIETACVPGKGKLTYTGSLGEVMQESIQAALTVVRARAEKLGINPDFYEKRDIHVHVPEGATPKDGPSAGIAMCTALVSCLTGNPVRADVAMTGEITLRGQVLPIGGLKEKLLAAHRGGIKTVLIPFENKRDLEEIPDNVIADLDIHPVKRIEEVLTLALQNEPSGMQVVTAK
# RTF Ca sens act – increases calcium sensitivity of human cardiac regulated thin filaments; IANBD-labeled TnC RTF fluorescence at EC20 calcium; 0% EC20 calcium, 100% full calcium; activation, % at 7.2 µM; 340,000 tested, 0.24% active; AID 493008;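 active = activation above the mean over all tested compounds plus 3 SD, cut at about 30% in these data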;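 note: rise in fluorescence read as greater calcium sensitivity of cardiac thin filaments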
# RTF inh confirm – confirmation of inhibitors of cardiac thin filament calcium sensitivity; shares compounds with RTF Ca sens inh; reconstituted cardiac thin filaments, calcium sensitivity fluorescence; inhibition, % at 7.15 µM; 360 tested, 8% active; in the data active = inhibition above about 18%
# The depositor's hits bear a star; i = inactive; . = no result given. Only some compounds are listed: those with a hit (about 0.82% of all), similar ones and a draw of the others.
SMILES,C-LANA FP,Keap1 Nrf2 FP,RTF Ca sens inh,E coli Lon inh,RTF Ca sens act,RTF inh confirm
Nc1nc(Nc2ccccc2)nc(NCc2ccccc2)c1[N+](=O)[O-],-1,4,4,0,6,.
CCOC(=O)C1CCNC(=O)C1=O (stereo unspecified),0,-3,-5,-7,2,.
COc1ccc(C2Nc3ccccc3NC3=C2C(=O)CC(C)(C)C3)cc1OC (stereo unspecified),3,-1,-3,-3,-3,.
O=C(C1CC1)N1CCc2cc(Br)cc(S(=O)(=O)NCc3ccco3)c21,2,-13,17*,1,-5,-4
COCCNc1oc(/C=C/c2ccccc2OC)nc1S(=O)(=O)c1ccccc1,-1,-3,18*,1,0,8
C[C@@H](c1ccccc1)N1C[C@@H](COCc2ccccc2)Oc2cc(N3CC[C@@H](N(C)C)C3)ccc2S1(=O)=O,.,.,.,4,.,.
Cc1cc(O)ccc1C1(c2ccc(O)cc2C)OC(=O)c2ccccc21,1,5,-6,-11,-6,.
COc1ccccc1-c1noc2c1C(=O)N(C(=O)OC(C)(C)C)CC2,.,.,.,-3,.,.
CCN(CC)C(=O)CN(c1ccc2c(c1)OCO2)S(C)(=O)=O,1,0,-4,-6,-3,.
CCOC(=O)/C(=C\C=C1/Sc2ccccc2N1CC)C(C)=O,-48,-129,-206,i,245*,.
C=C[C@@]1(C)CC(=O)[C@]2(O)[C@@]3(C)[C@@H](O)CCC(C)(C)[C@@H]3[C@H](O)[C@H](OC(C)=O)[C@@]2(C)O1,-3,-2,19*,-8,6,-5
Cn1c(N)c(C(=O)CSc2nnc3n2CCCCC3)c(=O)n(C)c1=O,1,0,-2,-6,-2,.
COc1cccc2c1NC(C(=O)O)C1CC=CC21 (stereo unspecified),58,1,19*,-12,-36,15
Cn1cc(C=O)c2cc(F)ccc21,0,-4,-17,4,4,.
N#C/C(=C\Nc1ccc2cn[nH]c2c1)c1nc(-c2ccccc2)cs1,-3,-1,-2,-7,-6,.
COc1ccc(CC(=O)NCCc2ccc(Cl)cc2Cl)cc1,0,-3,22*,-3,1,-1
CC(COc1ccc(/C=C/c2ccccc2)cc1)[N+](C)(C)C (stereo unspecified),-3,-4,21*,1,5,-7
O=C(CN1C(=O)/C(=C2\SC(=S)N(CCS(=O)(=O)O)C2=O)c2ccccc21)Nc1cccc(Br)c1,-1,-1,30*,-1,-25,3
CC(C)[C@H](NC(=O)c1ccccc1Cl)C(=O)OCC(=O)N1CCCCC1,0,-6,8,-4,-3,.
O=C(Nc1ccccc1F)c1ccc([N+](=O)[O-])s1,-1,-1,4,1,2,.
C(=C\c1ccccc1)/CN1CCN(C(c2cccc3ccccc23)c2nnnn2-c2ccc3c(c2)OCCO3)CC1 (stereo unspecified),.,.,.,6,.,.
O=C(C1CCCCN1S(=O)(=O)c1ccccc1[N+](=O)[O-])N1CCOCC1 (stereo unspecified),1,2,18*,9,5,-1
COc1ccc(C2=CC3=C(Br)C(=O)C(C)(OC(=O)c4cccs4)C(=O)C3=CO2)cc1 (stereo unspecified),4,-4,20*,-26,-18,0
Cc1cccc(N2C(=O)c3cccc4cccc(c34)C2=O)c1,-2,-4,-6,-3,-1,.
CC1CN(/C=C/C=O)C(C)CC1OC(=O)c1ccccc1 (stereo unspecified),0,5,-11,-5,-3,.
SMILES,C-LANA FP,Keap1 Nrf2 FP,RTF Ca sens inh,E coli Lon inh,RTF Ca sens act,RTF inh confirm
Cn1c(CNC(=O)Nc2ccccc2)nnc1SCc1ccccc1,1,-3,-5,-22,10,.
CCN(CC)c1ccc(C(=C2C=CC(=[N+](CC)CC)C=C2)c2ccc(N(CC)CC)cc2)cc1,-1,1,23*,-2,-25,10
Cc1ccc(C)c(NC(=O)CN(C)C(=O)CSC(C)C(=O)Nc2cc(C)on2)c1 (stereo unspecified),2,-4,19*,11,-6,-1
COC(=O)c1ccc(S(=O)(=O)N2C3CCC2CC(NC(=O)NC2CCCCC2)C3)cc1 (stereo unspecified),0,2,0,-7,-8,.
CN(N)C(=S)Nc1ccc(Cl)cc1,0,-2,18*,1,3,-3
O=S1(=O)N[C@@H](Cc2ccccc2)COc2cc(N3CC[C@H](O)C3)ccc21,.,.,.,-22,.,.
COc1ccccc1CN(C)CC(=O)Nc1ccc(Cl)cc1C(F)(F)F,1,0,18*,-1,3,-3
CC1(C)Cc2cccc(OCC(O)CN3CCN(c4ccccn4)CC3)c2O1 (stereo unspecified),-1,-3,-7,-11,-8,.
O=C1NC(=S)S/C1=C\C=C\c1ccc([N+](=O)[O-])o1,48,9,31*,-4,-11,20*
O=C(O)c1ccccc1N=Nc1ccc(O)cc1,6,3,18*,7,1,-6
CNC(=O)COc1ccc(Nc2nnc(-c3ccc(C)c(S(N)(=O)=O)c3)c3ccccc23)cc1,-3,4,6,-3,-2,.
CC1CCCCN1C(=O)c1cc(Cl)ccc1[N+](=O)[O-] (stereo unspecified),2,3,20*,-5,-2,-2
COCCOC(=O)/C(=C/c1ccc(OC(=O)c2ccccc2)cc1)C(C)=O,-2,-10,25*,4,16,3
CN[C@H](CC(=O)O)C(=O)O,1,-1,18*,2,6,-2
O=C(c1[nH]ncc1-c1cccc(Br)c1)C1CO1 (stereo unspecified),0,-2,-12,1,9,.
Oc1ccc(-c2nc(-c3ccc(F)cc3)c(-c3ccncc3)[nH]2)cc1,-1,-1,20*,-4,2,1
O=C1CCCc2c1cnc1ncnn21,0,0,18*,-4,-6,-3
O=C(O)c1ccc2c(c1)[C@@H]1C=CC[C@@H]1[C@H](c1ccccn1)N2,98*,6,86*,17,-37,22*
COc1ccc(N2C(=O)CSC2c2ccccc2[N+](=O)[O-])cc1 (stereo unspecified),2,-1,19*,3,0,1
CN(C(=O)COC(=O)CSc1ccccc1)c1c(N)n(Cc2ccccc2)c(=O)[nH]c1=O,.,.,.,10,.,.
CN(C)c1ccc(N2C(=NC(=O)COc3ccccc3)SC3CS(=O)(=O)CC32)cc1 (stereo unspecified),0,-6,-7,-3,-1,.
CC1CN(C(=O)c2cc(S(=O)(=O)N3CCCCC3)ccc2Cl)CC(C)O1 (stereo unspecified),-1,1,-11,-3,0,.
O=C(NC(=S)Nn1cnnc1)c1cccc(Br)c1,0,2,19*,11,-3,-4
COc1ccccc1C(=O)NC(=O)COC(=O)CCOc1ccccc1C,0,0,28*,-4,-14,-1
